Reference: PubChem BioAssay AID1159580 (chemical genetic matrix, 2015)
The whole screen tested about 5,500 compounds, of which about 2,000 (36%) were called active. Not shown: some 18% with an inconclusive outcome. Rule as the data show it: active = normalized growth mostly below about 0.91 (no sharp cut-off); inconclusive = no clear call, values can overlap the other calls; inactive = mostly above about 0.92. Some of the results follow.

Test: chemical genetic growth profiling, strain panel (AID 1159580);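 also: tested at 20 µM; growth read once vehicle control cultures reached saturation at 30 °C; 1 = growth at the plate median or of vehicle wells; lower values mean less growth of the strain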
Conditions: growth OD

Measured: normalized growth

CC(C)c1c(O)c(-c2cc3c(c(C(C)C)c2O)CCC2C(C)(C)CCC[C@]32C)cc2c1CCC1C(C)(C)CCC[C@]21C (some centres not stated)
inactive: S. cerevisiae deletion strains, locus YJR075W, strain HOC1, stronger effect = lower value 1.01 | S. cerevisiae deletion strains, locus YKL009W, strain mrt4, stronger effect = lower value 1.06 | S. cerevisiae deletion strains, locus YKL068W, stronger effect = lower value 1.01 | S. cerevisiae deletion strains, locus YKL085W, strain MDH1 (second series), stronger effect = lower value 1.07 | S. cerevisiae deletion strains, locus YKL085W, strain MDH1, stronger effect = lower value 1.07 | S. cerevisiae deletion strains, locus YKL160W, strain elf1, stronger effect = lower value 0.984 | S. cerevisiae deletion strains, locus YKL190W, strain CNB1, stronger effect = lower value 1.01 | S. cerevisiae deletion strains, locus YKR001C, strain vps1, stronger effect = lower value 1.03 | S. cerevisiae deletion strains, locus YKR026C, strain gcn3, stronger effect = lower value 0.993 | S. cerevisiae deletion strains, locus YKR091W, strain srl3, stronger effect = lower value 0.971 | S. cerevisiae deletion strains, locus YLL001W, strain dnm1, stronger effect = lower value 1.01 | S. cerevisiae deletion strains, locus YLL026W, stronger effect = lower value 0.997 | S. cerevisiae deletion strains, locus YLL041C, strain sdh2, stronger effect = lower value 1.02 | S. cerevisiae deletion strains, locus YLR027C, strain aat2, stronger effect = lower value 0.983 | S. cerevisiae deletion strains, locus YLR039C, strain RIC1, stronger effect = lower value 1.07 | S. cerevisiae deletion strains, locus YLR058C, strain SHM2, stronger effect = lower value 1.02 | S. cerevisiae deletion strains, locus YLR102C, strain apc9, stronger effect = lower value 1.02 | S. cerevisiae deletion strains, locus YLR113W, strain HOG1, stronger effect = lower value 0.996 | S. cerevisiae deletion strains, locus YLR221C, strain rsa3, stronger effect = lower value 1.02 | S. cerevisiae deletion strains, locus YLR258W, strain gsy2, stronger effect = lower value 0.974 | S. cerevisiae deletion strains, locus YLR262C, strain YPT6 (second series), stronger effect = lower value 0.987 | S. cerevisiae deletion strains, locus YLR262C, strain YPT6, stronger effect = lower value 1.05 | S. cerevisiae deletion strains, locus YLR268W, strain sec22, stronger effect = lower value 1.01 | S. cerevisiae deletion strains, locus YLR320W, strain mms22, stronger effect = lower value 1.02 | S. cerevisiae deletion strains, locus YLR330W, strain CHS5, stronger effect = lower value 1.01 | S. cerevisiae deletion strains, locus YLR342W, strain FKS1 (second series), stronger effect = lower value 1.04 | S. cerevisiae deletion strains, locus YLR342W, strain FKS1, stronger effect = lower value 0.99 | S. cerevisiae deletion strains, locus YLR357W, strain rsc2, stronger effect = lower value 0.976 | S. cerevisiae deletion strains, locus YLR370C, strain arc18, stronger effect = lower value 0.982 | S. cerevisiae deletion strains, locus YLR371W, strain rom2, stronger effect = lower value 1.02 | S. cerevisiae deletion strains, locus YLR384C, strain iki3, stronger effect = lower value 0.972 | S. cerevisiae deletion strains, locus YLR418C, strain cdc73, stronger effect = lower value 1.01 | S. cerevisiae deletion strains, locus YML016C, strain PPZ1, stronger effect = lower value 1.02 | S. cerevisiae deletion strains, locus YML032C, strain rad52, stronger effect = lower value 1.03 | S. cerevisiae deletion strains, locus YML120C, strain ndi1, stronger effect = lower value 1 | S. cerevisiae deletion strains, locus YML124C, strain tub3, stronger effect = lower value 1.01 | S. cerevisiae deletion strains, locus YMR058W, strain fet3, stronger effect = lower value 0.982 | S. cerevisiae deletion strains, locus YMR078C, strain ctf18, stronger effect = lower value 1.01 | S. cerevisiae deletion strains, locus YMR125W, strain sto1, stronger effect = lower value 0.968 | S. cerevisiae deletion strains, locus YMR129W, stronger effect = lower value 0.98 | S. cerevisiae deletion strains, locus YMR205C, strain PFK2, stronger effect = lower value 0.973 | S. cerevisiae deletion strains, locus YMR223W, strain ubp8, stronger effect = lower value 1.03 | S. cerevisiae deletion strains, locus YMR231W, strain pep5, stronger effect = lower value 1.04 | S. cerevisiae deletion strains, locus YMR263W, strain SAP30, stronger effect = lower value 1.02 | S. cerevisiae deletion strains, locus YMR307W, strain GAS1, stronger effect = lower value 1.03 | S. cerevisiae deletion strains, locus YNL067W, strain RPL9B, stronger effect = lower value 1.02 | S. cerevisiae deletion strains, locus YNL071W, strain lat1, stronger effect = lower value 0.995 | S. cerevisiae deletion strains, locus YNL128W, strain TEP1, stronger effect = lower value 1.01 | S. cerevisiae deletion strains, locus YNL153C, strain GIM3, stronger effect = lower value 0.998 | S. cerevisiae deletion strains, locus YNL183C, strain NPR1, stronger effect = lower value 0.946 | S. cerevisiae deletion strains, locus YNL209W, strain ssb2, stronger effect = lower value 0.986 | S. cerevisiae deletion strains, locus YNL233W, strain BNI4, stronger effect = lower value 0.999 | S. cerevisiae deletion strains, locus YNL248C, strain rpa49, stronger effect = lower value 0.953 | S. cerevisiae deletion strains, locus YNL250W, strain rad50, stronger effect = lower value 1.02 | S. cerevisiae deletion strains, locus YNL271C, strain bni1, stronger effect = lower value 1.03 | S. cerevisiae deletion strains, locus YNL298W, strain CLA4, stronger effect = lower value 1.03 | S. cerevisiae deletion strains, locus YNL307C, strain MCK1, stronger effect = lower value 1.04 | S. cerevisiae deletion strains, locus YNL322C, strain KRE1 (second series), stronger effect = lower value 0.963 | S. cerevisiae deletion strains, locus YNL322C, strain KRE1, stronger effect = lower value 1.02 | S. cerevisiae deletion strains, locus YNR049C, strain mso1, stronger effect = lower value 0.963 | S. cerevisiae deletion strains, locus YNR052C, strain pop2, stronger effect = lower value 1.02 | S. cerevisiae deletion strains, locus YOL006C, strain TOP1, stronger effect = lower value 1.06 | S. cerevisiae deletion strains, locus YOL012C, strain htz1 0.995 | S. cerevisiae deletion strains, locus YOL147C, strain pex11, stronger effect = lower value 1.01 | S. cerevisiae deletion strains, locus YOR001W, strain rrp6, stronger effect = lower value 1.02 | S. cerevisiae deletion strains, locus YOR061W, strain CKA2, stronger effect = lower value 1.02 | S. cerevisiae deletion strains, locus YOR069W, strain VPS5, stronger effect = lower value 1.01 | S. cerevisiae deletion strains, locus YOR070C, strain gyp1, stronger effect = lower value 0.989 | S. cerevisiae deletion strains, locus YOR080W, strain dia2, stronger effect = lower value 0.953 | S. cerevisiae deletion strains, locus YOR083W, strain WHI5, stronger effect = lower value 0.997 | S. cerevisiae deletion strains, locus YOR106W, strain vam3, stronger effect = lower value 0.985 | S. cerevisiae deletion strains, locus YOR136W, strain idh2, stronger effect = lower value 1.01 | S. cerevisiae deletion strains, locus YOR144C, strain elg1, stronger effect = lower value 1.01 | S. cerevisiae deletion strains, locus YOR184W, strain ser1, stronger effect = lower value 1.04 | S. cerevisiae deletion strains, locus YOR231W, strain MKK1, stronger effect = lower value 0.958 | S. cerevisiae deletion strains, locus YOR265W, strain rbl2, stronger effect = lower value 1 | S. cerevisiae deletion strains, locus YOR270C, strain vph1, stronger effect = lower value 1 | S. cerevisiae deletion strains, locus YOR290C, strain snf2, stronger effect = lower value 0.957 | S. cerevisiae deletion strains, locus YOR316C, strain cot1, stronger effect = lower value 1.02 | S. cerevisiae deletion strains, locus YPL051W, strain arl3, stronger effect = lower value 0.999 | S. cerevisiae deletion strains, locus YPL055C, strain LGE1, stronger effect = lower value 1.02 | S. cerevisiae deletion strains, locus YPL078C, strain atp4, stronger effect = lower value 0.986 | S. cerevisiae deletion strains, locus YPL106C, strain sse1, stronger effect = lower value 0.948 | S. cerevisiae deletion strains, locus YPL240C, strain hsp82, stronger effect = lower value 0.996 | S. cerevisiae deletion strains, locus YPL241C, strain CIN2, stronger effect = lower value 1.02 | S. cerevisiae deletion strains, locus YPL256C, strain CLN2, stronger effect = lower value 0.949 | S. cerevisiae deletion strains, locus YPR119W, strain clb2, stronger effect = lower value 1.01 | S. cerevisiae deletion strains, locus YPR141C, strain kar3, stronger effect = lower value 1.02 | S. cerevisiae deletion strains, locus YPR163C, strain tif3, stronger effect = lower value 1.01 | S. cerevisiae deletion strains, locus YPR167C, strain met16, stronger effect = lower value 1.02 | S. cerevisiae deletion strains, strain wtn01, stronger effect = lower value 1.02 | S. cerevisiae strains, strain wild type, stronger effect = lower value 1.02
